# Screens deposited in PubChem by National Center for Advancing Translational Sciences (NCATS).
# D1 antag: Antagonist of Human D 1 Dopamine Receptor: qHTS. activity change, negative = inhibition, % at 10 µM. 3.2% of 360,000 active. AID 504652, 2011. HEK293 TREx D1 cells, calcium flux, dopamine EC80; active compounds read low; in the data active = activity change below about -30%; also: % is scaled to controls: 0 for no effect and ±100 for the full control effect
# Target sequence (P21728 whole entry, looked up): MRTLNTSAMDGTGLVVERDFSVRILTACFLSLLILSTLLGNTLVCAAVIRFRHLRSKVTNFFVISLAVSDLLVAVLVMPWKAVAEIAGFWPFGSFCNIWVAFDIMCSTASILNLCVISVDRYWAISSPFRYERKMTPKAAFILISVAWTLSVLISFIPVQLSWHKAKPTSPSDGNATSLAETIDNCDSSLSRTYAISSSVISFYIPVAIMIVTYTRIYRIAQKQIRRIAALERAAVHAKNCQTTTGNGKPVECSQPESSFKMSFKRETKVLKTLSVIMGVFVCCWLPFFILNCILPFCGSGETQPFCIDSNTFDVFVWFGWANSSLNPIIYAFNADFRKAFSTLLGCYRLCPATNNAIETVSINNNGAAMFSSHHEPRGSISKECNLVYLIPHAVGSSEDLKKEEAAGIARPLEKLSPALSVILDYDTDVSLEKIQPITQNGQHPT
#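 Tetracycline-induced HEK293 Trex D1 cells, force-coupled to calcium, dye-loaded; compounds added and read 180 s, then EC80 dopamine added and calcium flux tracked kinetically another 180 s.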
# TRHR agonist: qHTS for Small Molecule Agonists and Allosteric Enhancers of Human TRH Receptor: Primary Screen for Agonists; TRHR cells, calcium flux fluo-8, FDSS agonist mode; activation, % at 2 µM; 0.18% of 360,000 active; AID 493084, 2011; also: 0% is about no effect
#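 Steps: seed TRHR cells overnight; add fluo-8 no-wash Ca dye, RT 30 min–1.5 h; record 10 s baseline; pin-transfer compounds; monitor fluorescence 1 cycle/s for the agonist window. Calcium increases flag candidate agonists.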
# TRHR PAM: qHTS for Small Molecule Agonists and Allosteric Enhancers of Human TRH Receptor: Primary Screen for Enhancers; 0.66% of 360,000 active; enhancement, % at 2 µM; TRHR cells, fluo-8 calcium fluorescence, EC20 TRH enhancement; AID 493056, 2011; Thyrotropin-releasing hormone receptor (Homo sapiens), P34981; in the data active = enhancement above about 30%; also: 0% is about no effect
#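 TRHR-expressing cells loaded with fluo-8 calcium dye were read kinetically (ex 480/em 530) during compound addition, then stimulated with an EC20 of TRH (10 nM final). Enhancement of the Gq-mediated intracellular calcium response was scored.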
# D1 potentiator: Potentiators of Human D1 Dopamine Receptor: qHTS. D(1A) dopamine receptor (Homo sapiens), P21728. HEK293 TREx D1 cells, calcium flux, dopamine EC20 potentiation. potentiation, % at 10 µM. 0.036% of 360,000 active. AID 504651, 2011; in the data active = potentiation above about 30%; also: 0% is about no effect
# D1 agonist: Allosteric Agonists of the Human D1 Dopamine Receptor: qHTS; D(1A) dopamine receptor (Homo sapiens), P21728; HEK293 T-REx D1 cells, calcium flux, agonist mode; activation, % at 2 µM; 1% of 360,000 active; also: 0% is about no effect
#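 Inducible HEK293 T-REx D1 cells, force-coupled to calcium signalling, were plated at 4000 cells/well with tetracycline and held overnight at 30 C. After no-wash calcium dye loading, compound-evoked calcium rise over 180 s flagged agonists.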
# * = called active by the depositor; / = not tested or not shown. Compounds with a hit are over-represented: about 4.7% of the library has one in this group of screens. Rule as the data show it, unless noted: active = activation above about 30%; inactive = the rest.
SMILES,D1 antag,TRHR agonist,TRHR PAM,D1 potentiator,D1 agonist
CCCn1c(SCC(=O)Nc2ccc(OC)cc2[N+](=O)[O-])n[nH]c1=O,-46*,-1,4,-15,0
CCCCN(C)CCNC(=O)Cn1ncc2c3ccccc3n(CCC)c2c1=O,0,0,31*,6,0
O=c1[nH]c(SCc2ccccc2)nc2c1CCCC2,-41*,0,-4,-3,8
Cc1ccc(CN2CCN(CC(=O)NC(C)c3ccc4c(c3)OCCO4)C2=O)cc1 (stereo unspecified),-11,0,-6,/,44*
O=c1c2ccccc2[nH]c(=S)n1CCCN1CCN(c2ccccc2)CC1,-58*,0,1,-10,1
COc1ccccc1CNC(=O)c1ccc(C)c(-n2cnc3cccnc32)c1,-16,-1,6,-1,-1
Cc1ccccc1CNC(=O)Cn1ncn2nc(-c3cccs3)cc2c1=O,-36*,-1,-5,0,7
O=C(Nc1ccc(F)c(Cl)c1)C1CCCN(S(=O)(=O)c2cccc3nsnc23)C1 (stereo unspecified),-11,2,-7,2,-1
CCN(CC)C(=O)Nc1ccc2c(c1)N(Cc1ccccc1)C(=O)c1ccccc1S2,-4,0,-3,-1,11
O=C1CCSc2ccc(S(=O)(=O)Nc3cccc(C(F)(F)F)c3)cc2N1,-14,-1,8,-1,3
O=C(Cn1ncc2c3ccccc3n(Cc3ccccc3F)c2c1=O)NCc1ccccc1Cl,3,1,13,-2,0
O=C(c1cc2ccccc2oc1=O)N1CCCC1,-7,1,2,-1,1
Cn1c(Cc2ccc3c(c2)OCO3)nnc1SCC(=O)NC1CCCC1,-33*,-1,-5,-11,1
CC1(c2ccc([N+](=O)[O-])cc2)NC(=O)N(CC(=O)c2ccc3c(c2)OCO3)C1=O (stereo unspecified),-7,6,-1,6,34*
COC(=O)CCCC(=O)N1CCCC(CCC(=O)NCc2ccc(F)c(F)c2)C1 (stereo unspecified),-44*,-1,7,-6,8
CCOc1ccc(NC(=O)CN2C(=O)NC(C)(c3ccc(OC(F)F)cc3)C2=O)cc1 (stereo unspecified),-43*,9,-4,-15,38*
CC(=O)C(N=Nc1ccccc1)(Sc1nnc(-c2ccccc2)n1-c1ccccc1)C(C)=O,-32*,0,-1,1,8
O=C(Cc1csc(-c2ccc(Cl)cc2)n1)Nc1cccc(S(=O)(=O)NC2=NCCC2)c1,-16,0,0,-3,-1
Cn1c(C(=O)O)cc2cc(Oc3ccccc3)ccc21,12,1,-1,0,3
CSCCC(NC(=O)c1ccccc1)C(=O)NCCc1ccc2c(c1)OCCO2 (stereo unspecified),4,0,-6,-6,3
COc1ccc(OC)c(C(=O)NC(CC(N)=O)c2ccc(NCc3ccc(F)c(F)c3)c([N+](=O)[O-])c2)c1 (stereo unspecified),19,0,36*,1,2
COc1ccc(/C=C/C(=O)C2CC2)cc1Cn1nc(C)c([N+](=O)[O-])c1C,-3,-1,38*,1,1
Cc1c(NC(=S)N/N=C/c2ccc(N(C)C)cc2)c(=O)n(-c2ccccc2)n1C,5,0,-1,6,-1
N#CCCCSc1nnnn1-c1cccc(Cl)c1,-37*,0,6,3,0
CN(C(=O)CSc1ncnc2sc3c(c12)CCC3)C1CCS(=O)(=O)C1 (stereo unspecified),3,0,3,2,1
NC(=O)c1oc2ccccc2c1NC(=O)C1CCCCC1,7,0,38*,-5,0
